# Data as given in the OligoGym collection.
# Target: WNK4
# Test: pooled miR-30 sensor sort-seq; sequence = guide strand
# Conditions: shRNA
# Note: reference of the scale not given here.
row,Sequence,sensor-assay potency score (higher = more potent)
1,TTTCCTCGTACATCTCGGGGGC,-0.103
2,TTCTGTAGTGTCTGTAGTGTTT,-0.833
3,ATTGTCGCACTTGAGATCCCGG,-0.626
4,TCAAACTTGAGGTATCGGCCAT,-0.186
5,TACACCGTCTTGAAGGAGCCAC,-0.497
6,TTGTTGATCAGAAAGCATCAGA,-0.592
7,TTTTCTGTAGTGTCTGTAGTGT,0.147
8,TTTTCCTCGTACATCTCGGGGG,0.127
9,TACTTTTCCTCGTACATCTCGG,-0.00694
10,TAGTTCATCCACACTGGGCTGG,-0.183
11,TTTCTGTAGTGTCTGTAGTGTT,-0.643
12,TTGAGGTATCGGCCATCGGGGG,-1.54

# Target: WNT16
# Test: as above
# Conditions: shRNA
row,Sequence,sensor-assay potency score (higher = more potent)
1,TTCTTTACAAAACACTGTCTTT,-0.946
2,TAACTTTTCAACATCTTCTATC,-0.48
3,TTTCTTATCTTCTACACAGTAG,-0.455
4,TTAACAGTTGAAACTGATCTGT,-0.124
5,TAACAGTTGAAACTGATCTGTG,0.0469
6,TTAACTTTTCAACATCTTCTAT,-0.546
7,TCTACTGACATCAACTTGGCGA,-0.481
8,TTTACATTAAAATACATCCTTA,-0.353
9,TTATCTTCTACACAGTAGTTGG,-1.09
